Test results taken from article PMC7862700, “An all-to-all approach to the identification of sequence-specific readers for epigenetic DNA modifications on cytosine”.

Experiments:
Assay in all cases: DAPPL (digital affinity profiling via proximity ligation, sequencing); 10 mM Tris-HCl pH 7.5, 50 mM NaCl, 1 mM DTT, 4% glycerol, room temperature, 30 min; GST-TFs on glutathione beads, 16-mer random dsDNA library, 0.1% formaldehyde crosslink after washing; high values mean tight binding
Conditions in all cases: protein: recombinant; tags: N-terminal GST; dsDNA, one strand shown
[1] = molecular target: T1, FLI1 (Homo sapiens, UniProt Q01543 1-452)
T1 sequence: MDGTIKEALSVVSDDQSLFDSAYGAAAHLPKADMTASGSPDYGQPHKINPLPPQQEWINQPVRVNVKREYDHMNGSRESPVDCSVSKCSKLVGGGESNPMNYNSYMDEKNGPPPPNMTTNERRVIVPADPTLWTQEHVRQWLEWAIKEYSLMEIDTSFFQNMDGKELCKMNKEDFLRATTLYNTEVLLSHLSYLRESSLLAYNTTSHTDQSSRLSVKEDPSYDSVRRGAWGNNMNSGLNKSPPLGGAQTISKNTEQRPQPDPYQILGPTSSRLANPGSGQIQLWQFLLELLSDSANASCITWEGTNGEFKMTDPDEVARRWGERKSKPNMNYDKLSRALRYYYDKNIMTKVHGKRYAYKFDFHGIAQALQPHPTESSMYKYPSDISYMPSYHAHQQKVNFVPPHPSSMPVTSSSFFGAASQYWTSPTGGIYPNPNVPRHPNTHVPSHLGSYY
Summary of the method: (§1)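 Pools of DNA-barcoded human transcription factors, expressed in yeast as GST fusions on glutathione beads and combined with a tag-only sample, were incubated with 200 nmole of a 16-mer random double-stranded DNA library. Incubation took 30 min at room temperature in Tris/NaCl/DTT/glycerol buffer and was followed by washing, 0.1% formaldehyde crosslinking, proximity ligation (BsaI/T4 ligase, 1 h, 37 °C), PCR amplification and sequencing on an Illumina NextSeq500. Binding signal is the ratio of a hexamer's read frequency for a factor to its frequency for the tag-only sample.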

[2] = molecular target: T2, ELK1 (Homo sapiens, UniProt P19419 1-428)
T2 sequence: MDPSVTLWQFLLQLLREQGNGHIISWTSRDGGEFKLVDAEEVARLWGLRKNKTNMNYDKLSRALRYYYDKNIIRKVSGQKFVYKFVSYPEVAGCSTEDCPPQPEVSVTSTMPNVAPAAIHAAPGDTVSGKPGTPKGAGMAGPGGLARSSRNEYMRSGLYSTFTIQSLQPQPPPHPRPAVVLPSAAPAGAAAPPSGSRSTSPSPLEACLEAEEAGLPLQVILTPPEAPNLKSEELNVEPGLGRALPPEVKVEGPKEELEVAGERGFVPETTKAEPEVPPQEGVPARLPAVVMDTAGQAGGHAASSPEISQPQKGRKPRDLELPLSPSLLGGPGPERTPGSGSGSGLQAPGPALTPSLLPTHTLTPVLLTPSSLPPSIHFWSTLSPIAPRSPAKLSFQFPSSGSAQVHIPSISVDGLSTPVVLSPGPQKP
Summary of the method: as §1

[3] = molecular target: T3, GABPA (Homo sapiens, UniProt Q06546 1-454)
T3 sequence: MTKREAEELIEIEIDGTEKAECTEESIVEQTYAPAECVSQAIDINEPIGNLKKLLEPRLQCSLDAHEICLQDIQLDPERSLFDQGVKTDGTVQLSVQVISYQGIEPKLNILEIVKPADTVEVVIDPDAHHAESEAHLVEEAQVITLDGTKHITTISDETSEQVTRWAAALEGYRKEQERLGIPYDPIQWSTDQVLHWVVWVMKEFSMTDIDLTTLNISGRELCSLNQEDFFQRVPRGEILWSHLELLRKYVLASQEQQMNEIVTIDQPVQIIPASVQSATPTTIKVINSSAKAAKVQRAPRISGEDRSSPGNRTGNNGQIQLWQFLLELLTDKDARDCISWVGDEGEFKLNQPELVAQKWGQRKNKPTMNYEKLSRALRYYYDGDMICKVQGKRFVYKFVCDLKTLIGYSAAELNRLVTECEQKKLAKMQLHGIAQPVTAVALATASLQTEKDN
Summary of the method: as §1

[4] = molecular target: T4, ERG (Homo sapiens, UniProt P11308 1-479)
T4 sequence: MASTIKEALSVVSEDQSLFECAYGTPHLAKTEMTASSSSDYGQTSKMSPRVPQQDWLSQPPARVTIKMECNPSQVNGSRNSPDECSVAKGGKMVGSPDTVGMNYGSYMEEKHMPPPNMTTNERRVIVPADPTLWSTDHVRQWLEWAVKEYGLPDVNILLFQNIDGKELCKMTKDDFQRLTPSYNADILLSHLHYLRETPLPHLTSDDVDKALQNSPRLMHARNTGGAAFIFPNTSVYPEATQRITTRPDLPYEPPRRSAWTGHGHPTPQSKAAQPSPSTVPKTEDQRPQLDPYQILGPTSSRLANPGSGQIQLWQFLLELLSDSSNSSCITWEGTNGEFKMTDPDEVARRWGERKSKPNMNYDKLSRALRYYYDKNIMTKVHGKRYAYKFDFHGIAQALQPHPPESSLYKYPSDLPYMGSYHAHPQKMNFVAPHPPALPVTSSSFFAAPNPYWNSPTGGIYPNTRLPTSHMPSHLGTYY
Summary of the method: as §1

[5] = molecular target: ELF1 (Homo sapiens, UniProt P32519 1-619)
Summary of the method: as §1

[6] = molecular target: T5, EHF (Homo sapiens, UniProt Q9NZC4 1-300)
T5 sequence: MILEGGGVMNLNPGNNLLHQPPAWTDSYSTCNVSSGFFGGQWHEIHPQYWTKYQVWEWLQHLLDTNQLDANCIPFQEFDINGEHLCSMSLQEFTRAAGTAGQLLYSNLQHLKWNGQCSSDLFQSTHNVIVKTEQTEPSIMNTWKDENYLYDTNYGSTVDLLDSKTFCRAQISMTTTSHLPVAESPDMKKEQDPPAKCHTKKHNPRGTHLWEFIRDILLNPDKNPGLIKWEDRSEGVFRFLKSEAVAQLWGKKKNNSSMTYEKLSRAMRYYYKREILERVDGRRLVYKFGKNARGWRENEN
Summary of the method: as §1

[7] = molecular target: SPI1 (Homo sapiens, UniProt P17947 1-270)
Summary of the method: as §1

[8] = molecular target: SPIB (Homo sapiens, UniProt Q01892 1-262)
Summary of the method: as §1

[9] = molecular target: T6, ELK3 (Homo sapiens, UniProt P41970 1-407)
T6 sequence: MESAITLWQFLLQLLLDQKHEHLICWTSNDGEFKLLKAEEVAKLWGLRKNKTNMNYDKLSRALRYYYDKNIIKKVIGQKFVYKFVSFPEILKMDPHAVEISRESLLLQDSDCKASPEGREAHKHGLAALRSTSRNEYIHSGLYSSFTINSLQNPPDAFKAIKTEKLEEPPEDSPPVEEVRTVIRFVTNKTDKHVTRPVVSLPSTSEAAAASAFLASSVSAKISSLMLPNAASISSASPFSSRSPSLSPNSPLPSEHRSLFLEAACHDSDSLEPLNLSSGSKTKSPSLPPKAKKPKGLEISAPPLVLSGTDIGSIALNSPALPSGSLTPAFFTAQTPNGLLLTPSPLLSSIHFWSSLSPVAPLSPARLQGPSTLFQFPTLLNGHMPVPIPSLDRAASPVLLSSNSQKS
Summary of the method: as §1

Chain of ELF1 (P32519 whole entry): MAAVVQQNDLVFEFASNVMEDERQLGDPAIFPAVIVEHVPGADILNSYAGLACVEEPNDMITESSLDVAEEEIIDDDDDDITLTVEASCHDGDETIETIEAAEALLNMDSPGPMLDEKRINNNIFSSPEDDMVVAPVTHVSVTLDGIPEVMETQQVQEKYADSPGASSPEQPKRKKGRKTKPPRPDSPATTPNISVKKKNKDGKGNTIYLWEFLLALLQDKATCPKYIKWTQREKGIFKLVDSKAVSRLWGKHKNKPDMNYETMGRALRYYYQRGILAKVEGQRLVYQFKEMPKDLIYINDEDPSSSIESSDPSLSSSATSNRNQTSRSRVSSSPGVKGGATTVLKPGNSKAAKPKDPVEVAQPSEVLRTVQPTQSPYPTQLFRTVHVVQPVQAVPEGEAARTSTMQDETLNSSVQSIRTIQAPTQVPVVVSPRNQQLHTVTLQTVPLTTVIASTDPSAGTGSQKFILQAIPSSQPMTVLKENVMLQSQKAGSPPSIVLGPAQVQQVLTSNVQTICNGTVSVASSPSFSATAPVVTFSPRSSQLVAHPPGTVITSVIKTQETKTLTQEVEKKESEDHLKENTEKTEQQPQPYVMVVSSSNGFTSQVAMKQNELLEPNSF
Chain of SPIB (Q01892 whole entry): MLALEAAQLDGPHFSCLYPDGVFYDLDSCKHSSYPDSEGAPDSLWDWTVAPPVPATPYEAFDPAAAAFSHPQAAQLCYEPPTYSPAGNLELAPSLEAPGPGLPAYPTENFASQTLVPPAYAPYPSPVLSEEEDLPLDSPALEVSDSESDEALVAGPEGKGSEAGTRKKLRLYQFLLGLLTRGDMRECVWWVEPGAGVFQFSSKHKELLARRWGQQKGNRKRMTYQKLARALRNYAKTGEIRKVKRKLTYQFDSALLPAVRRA

TCTGCG
binding signal [1]: 1.12 fold enrichment (6-mer frequency, TF over GST control)
binding signal [2]: 1.28 fold enrichment (6-mer frequency, TF over GST control)
binding signal [3]: 1.27 fold enrichment (6-mer frequency, TF over GST control)
binding signal [4]: 1.18 fold enrichment (6-mer frequency, TF over GST control)
binding signal [5]: 1.2 fold enrichment (6-mer frequency, TF over GST control)
binding signal [6]: 1.23 fold enrichment (6-mer frequency, TF over GST control)
binding signal [7]: 1.28 fold enrichment (6-mer frequency, TF over GST control)
binding signal [8]: 1.23 fold enrichment (6-mer frequency, TF over GST control)
binding signal [9]: 1.11 fold enrichment (6-mer frequency, TF over GST control)
